From PubChem BioAssay (EPA / NIEHS)
“And” between values parts separate entries of the source, which are not always exact repeats. Equal entries are not always repeated. The source holds several records for some structures; these can differ, active in one and inactive in another. The source made the active and inactive calls. The calls were made as follows: active = hit-call score of the fitted dose curve at least 0.9, where 1 is the maximum; inactive = score below 0.9.

Tests used:
[1] = BSK_BF4T_SRB: Viability Assessment in the BioMAP Diversity Plus: BF4T Assay (AID 2284274); details: primary human bronchial epithelial cells with fibroblasts;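 as to AC50: total cell protein by sulforhodamine B staining as a cytotoxicity measure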
Outline: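 Co-culture of human bronchial epithelial cells and dermal fibroblasts (BioMAP BF4T) exposed 24 h. Total protein by sulforhodamine B staining (0.1% SRB after 10% TCA fixation, 560 nm) in parallel cultures; fitted vs DMSO.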

[2] = read-out: urokinase Plasminogen Activator (uPA), PLAU (gene 5328); experiment: BSK_BF4T_uPA: BioMAP Diversity Plus: BF4T Assay for urokinase Plasminogen Activator (uPA) Biomarker Activity (AID 2284275); details: primary human bronchial epithelial cells with fibroblasts
Outline: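 Co-culture of human bronchial epithelial cells and dermal fibroblasts; uPA quantified by ELISA 24 hours after dosing, fitted relative to DMSO. Parallel SRB total-protein staining assessed overt cytotoxicity.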

[3] = read-out: Interleukin-8 (IL8), CXCL8 (gene 3576); experiment: BSK_IMphg_IL8: BioMAP Diversity Plus: IMphg Assay for Interleukin-8 (IL8) Biomarker Activity (AID 2284277); details: primary human endothelial cells with macrophages
Outline: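 Co-culture of human venular endothelial cells and macrophages exposed to chemicals for 24 h; IL-8 quantified by ELISA and compared against the DMSO baseline, with SRB total-protein staining in parallel cultures for cytotoxicity.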

[4] = read-out: Intercellular Adhesion Molecule 1 (ICAM1), ICAM1 (gene 3383); experiment: BSK_BE3C_ICAM1: BioMAP Diversity Plus: BE3C Assay for Intercellular Adhesion Molecule 1 (ICAM1) Biomarker Activity (AID 2284278); details: primary human bronchial epithelial cells
Outline: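 Human primary bronchial epithelial cultures; compound added; 24 h incubation; cell-surface ICAM-1 measured by ELISA; signal increase fitted relative to DMSO negative control.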

[5] = read-out: Interferon-inducible T-cell alpha chemoattractant (ITAC), CXCL11 (gene 6373); experiment: BSK_BE3C_ITAC: BioMAP Diversity Plus: BE3C Assay for Interferon-inducible T-cell alpha chemoattractant (ITAC) Biomarker Activity (AID 2284279); details: primary human bronchial epithelial cells
Outline: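 ELISA read-out of I-TAC after 24 h chemical dosing of human lung primary bronchial epithelial cells; gain-of-signal fit vs DMSO baseline. Parallel SRB total-protein staining (0.1% SRB, 10% TCA fixation, 560 nm) assessed cytotoxicity.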

[6] = read-out: Interleukin-8 (IL8), CXCL8 (gene 3576); experiment: BSK_BE3C_IL8: BioMAP Diversity Plus: BE3C Assay for Interleukin-8 (IL8) Biomarker Activity (AID 2284280); details: primary human bronchial epithelial cells
Outline: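 ELISA read-out of IL-8 in human lung bronchial epithelial primary cell cultures, 24 h post-dosing; endpoint analysed as signal increase relative to DMSO baseline.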

[7] = read-out: Epidermal growth factor receptor (EGFR), EGFR (gene 1956); experiment: BSK_BE3C_EGFR: BioMAP Diversity Plus: BE3C Assay for Epidermal growth factor receptor (EGFR) Biomarker Activity (AID 2284281); details: primary human bronchial epithelial cells
Outline: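 Primary human lung bronchial epithelial cells; compound, 24 h; EGFR measured by ELISA; positive-direction fit vs DMSO baseline.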

[8] = read-out: KRT18 (gene 3875); experiment: BSK_BE3C_Keratin818: BioMAP Diversity Plus: BE3C Assay for Keratin 818 Biomarker Activity (AID 2284282); details: primary human bronchial epithelial cells
Outline: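 Chemicals are added to human lung bronchial epithelial primary cells (BE3C system) and incubated 24 h. Keratin 8/18 is then measured by ELISA, with parallel SRB total-protein staining gauging overt cytotoxicity.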

[9] = read-out: Plasminogen activator inhibitor-1 (PAI1), SERPINE1 (gene 5054); experiment: BSK_CASM3C_PAI1: BioMAP Diversity Plus: CASM3C Assay for Plasminogen activator inhibitor-1 (PAI1) Biomarker Activity (AID 2284284); details: primary human coronary artery smooth muscle cells;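 also: PAI-1 protein level measured by ELISA 24 h after dosing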
[10] = read-out: Monocyte Chemoattractant Protein-1 (MCP1), CCL2 (gene 6347); experiment: BSK_hDFCGF_MCP1: BioMAP Diversity Plus: hDFCGF Assay for Monocyte Chemoattractant Protein-1 (MCP1) Biomarker Activity (AID 2284285); details: primary human foreskin fibroblasts
Outline: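 Human foreskin fibroblasts (hDFCGF system) were exposed to compound and secreted MCP-1 was measured by ELISA after 24 hours. Activity was fitted relative to DMSO. Cytotoxicity was checked by SRB total-protein staining in parallel cultures.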

[11] = read-out: Vascular cell adhesion molecule 1 (VCAM1), VCAM1 (gene 7412); experiment: BSK_IMphg_VCAM1: BioMAP Diversity Plus: IMphg Assay for Vascular cell adhesion molecule 1 (VCAM1) Biomarker Activity (AID 2284286); details: primary human endothelial cells with macrophages
Outline: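 Human venular endothelial cells co-cultured with macrophages; VCAM-1 quantified by ELISA 24 h after dosing, fitted in the positive direction against DMSO. Cytotoxicity was checked in parallel cultures by SRB total-protein staining (0.1% SRB after 10% TCA fixation, 560 nm).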

[12] = read-out: Intercellular Adhesion Molecule 1 (ICAM1), ICAM1 (gene 3383); experiment: BSK_hDFCGF_ICAM1: BioMAP Diversity Plus: hDFCGF Assay for Intercellular Adhesion Molecule 1 (ICAM1) Biomarker Activity (AID 2284287); details: primary human foreskin fibroblasts
Outline: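 Primary human foreskin fibroblasts (hDFCGF system) dosed with chemical; ICAM-1 quantified by ELISA at 24 h relative to DMSO. Parallel SRB total-protein staining to assess overt cytotoxicity.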

[13] = read-out: CD40, CD40 (gene 958); experiment: BSK_IMphg_CD40: BioMAP Diversity Plus: IMphg Assay for CD40 Biomarker Activity (AID 2284288); details: primary human endothelial cells with macrophages
Outline: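 Venular endothelial cells co-cultured with macrophages (human primary), CD40 measured by ELISA 24 h after dosing. Positive-direction fit vs DMSO baseline; cytotoxicity tracked by SRB total-protein staining in parallel cultures.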

[14] = read-out: TIMP metallopeptidase inhibitor 2 (TIMP2), TIMP2 (gene 7077); experiment: BSK_hDFCGF_TIMP2: BioMAP Diversity Plus: hDFCGF Assay for TIMP metallopeptidase inhibitor 2 (TIMP2) Biomarker Activity (AID 2284289); details: primary human foreskin fibroblasts
Outline: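 Primary human foreskin fibroblasts in the hDFCGF system, dosed for 24 h; TIMP-2 level measured by ELISA, fitted in the positive direction against DMSO; cytotoxicity checked in parallel by sulforhodamine B total protein staining.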

[15] = read-out: Matrix Metallopeptidase 9 (MMP9), MMP9 (gene 4318); experiment: BSK_BF4T_MMP9: BioMAP Diversity Plus: BF4T Assay for Matrix Metallopeptidase 9 (MMP9) Biomarker Activity (AID 2284276); details: primary human bronchial epithelial cells with fibroblasts
Outline: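 Co-culture of human bronchial epithelial cells and dermal fibroblasts dosed for 24 h; MMP-9 quantified by ELISA and fitted upward versus DMSO. Cytotoxicity monitored in parallel cultures by SRB total-protein staining at the biomarker time point.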

[16] = read-out: E-selectin (Homo sapiens) (UniProt P16581); experiment: BSK_IMphg_ESelectin: BioMAP Diversity Plus: IMphg Assay for Eselectin Biomarker Activity (AID 2284291); details: primary human endothelial cells with macrophages
Outline: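 Human venular endothelial cell–macrophage co-culture, E-selectin measured by ELISA 24 h after chemical dosing. Signal fitted in the positive direction against DMSO as negative control and baseline.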

[17] = read-out: Interleukin-1 alpha (IL1a), IL1A (gene 3552); experiment: BSK_IMphg_IL1a: BioMAP Diversity Plus: IMphg Assay for Interleukin-1 alpha (IL1a) Biomarker Activity (AID 2284290); details: primary human endothelial cells with macrophages
Outline: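 Human venular endothelial cells co-cultured with macrophages, IMphg system. IL-1α is measured by ELISA 24 h after dosing and fitted in the positive direction against DMSO. Cytotoxicity is assessed by SRB staining of parallel cultures.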

[18] = read-out: Plasminogen Activator Inhibitor-1 (PAI1), SERPINE1 (gene 5054); experiment: BSK_BF4T_PAI1: BioMAP Diversity Plus: BF4T Assay for Plasminogen Activator Inhibitor-1 (PAI1) Biomarker Activity (AID 2284273); details: primary human bronchial epithelial cells with fibroblasts
Outline: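 Co-culture of human bronchial epithelial cells and dermal fibroblasts exposed to compound for 24 h. PAI-1 measured by ELISA; activity fitted in positive direction versus DMSO. Parallel SRB staining assessed overt cytotoxicity.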

Measured: AC50

Chain of E-selectin (Homo sapiens) (P16581 whole entry, looked up): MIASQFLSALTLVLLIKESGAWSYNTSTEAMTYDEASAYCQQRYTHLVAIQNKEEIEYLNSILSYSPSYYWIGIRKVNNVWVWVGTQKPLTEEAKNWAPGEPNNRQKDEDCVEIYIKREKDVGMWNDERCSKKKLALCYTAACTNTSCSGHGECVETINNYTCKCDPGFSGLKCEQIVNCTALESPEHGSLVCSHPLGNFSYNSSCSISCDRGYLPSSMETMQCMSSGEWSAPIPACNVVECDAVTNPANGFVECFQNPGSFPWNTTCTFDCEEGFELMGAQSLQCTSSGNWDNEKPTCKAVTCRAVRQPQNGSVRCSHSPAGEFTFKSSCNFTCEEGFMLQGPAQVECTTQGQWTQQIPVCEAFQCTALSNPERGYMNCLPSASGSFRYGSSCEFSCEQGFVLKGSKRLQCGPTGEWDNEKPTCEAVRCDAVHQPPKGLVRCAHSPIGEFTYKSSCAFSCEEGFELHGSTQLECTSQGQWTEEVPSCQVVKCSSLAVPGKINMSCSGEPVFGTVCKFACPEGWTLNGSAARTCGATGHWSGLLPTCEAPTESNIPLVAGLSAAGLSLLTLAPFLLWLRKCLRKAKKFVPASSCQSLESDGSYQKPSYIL

O=C(Cl)C(F)(F)C(F)(F)C(F)(F)C(F)(F)C(F)(F)C(F)(F)C(F)(F)F
inactive: [1] | [2] | [4] | [5] | [6] | [7] | [8] | [9] | [10] | [11] | [12] | [13] | [14]
active: [2] 21.6 µM | [3] 30 µM and 36.9 µM | [6] 15.9 µM

O=C(Cl)C(F)(F)C(F)(F)C(F)(F)C(F)(F)C(F)(F)C(F)(F)F
active: [3] 15.8 µM and 21.5 µM
inactive: [1] | [2] | [3] | [4] | [5] | [6] | [7] | [8] | [9] | [10] | [11] | [12] | [13] | [14]

FC(F)(F)C(F)(F)C(F)(F)C(F)(F)C(F)(F)C(F)(F)C(F)(F)CCI
active: [6] 0.662 µM
inactive: [1] | [2] | [15] | [3] | [4] | [5] | [6] | [7] | [8] | [9] | [10] | [11] | [12] | [13] | [14]

O=C(O)C(F)(F)C(F)(F)C(F)(F)OC(F)(F)F
inactive: [1] | [2] | [15] | [3] | [4] | [5] | [6] | [7] | [8] | [9] | [10] | [11] | [12] | [13] | [14]

O=S(=O)(Cl)C(F)(F)C(F)(F)C(F)(F)C(F)(F)C(F)(F)C(F)(F)C(F)(F)C(F)(F)F
active: [1] 50.8 µM and 46.8 µM | [2] 30 µM | [3] 36.7 µM | [4] 54.9 µM and 54.8 µM | [5] 53.8 µM and 55.1 µM | [6] 41.3 µM and 21.5 µM | [7] 22.7 µM and 30 µM | [8] 46.7 µM
inactive: [2] | [3] | [8] | [9] | [10] | [11] | [12] | [13] | [14] | [16]

C=CC(=O)OCC(F)(F)C(F)(F)C(F)(F)C(F)(F)C(F)(F)C(F)(F)C(F)(F)C(F)F
active: [10] 6.81 µM | [12] 20.3 µM
inactive: [1] | [2] | [15] | [3] | [4] | [5] | [6] | [7] | [8] | [9] | [10] | [11] | [12] | [13] | [14]

CCN(CCO)S(=O)(=O)C(F)(F)C(F)(F)C(F)(F)C(F)(F)C(F)(F)C(F)(F)C(F)(F)C(F)(F)F
active: [3] 50.9 µM | [4] 51.6 µM | [5] 47.1 µM and 42.6 µM | [6] 19.3 µM and 11.8 µM | [7] 23.2 µM and 13.9 µM | [10] 32.7 µM and 30 µM | [11] 39 µM | [13] 36.9 µM
inactive: [1] | [2] | [3] | [4] | [8] | [9] | [11] | [12] | [13] | [14]

NC(O)(C(F)(F)F)C(F)(F)F
inactive: [1] | [2] | [15] | [3] | [4] | [5] | [6] | [7] | [8] | [9] | [10] | [11] | [12] | [13] | [14]

O=C(O)C(F)(F)OC(F)(F)C(F)(F)OC(F)(F)C(F)(F)OC(F)(F)F
active: [3] 5.47 µM and 14.2 µM
inactive: [1] | [2] | [3] | [4] | [5] | [6] | [7] | [8] | [9] | [10] | [11] | [12] | [13] | [14] | [17]

NS(=O)(=O)C(F)(F)C(F)(F)C(F)(F)C(F)(F)C(F)(F)C(F)(F)F
active: [3] 16.3 µM and 8.64 µM | [5] 30 µM | [6] 25.1 µM and 15.2 µM | [13] 39.5 µM and 25.4 µM | [14] 54.6 µM
inactive: [1] | [2] | [4] | [5] | [7] | [8] | [9] | [10] | [11] | [12] | [14]

O=S(=O)(O)CCC(F)(F)C(F)(F)C(F)(F)C(F)(F)F
inactive: [18] | [1] | [2] | [3] | [4] | [5] | [6] | [7] | [8] | [9] | [10] | [11] | [12] | [13] | [14]
